# Data as given in PubChem BioAssay (EPA / NIEHS).
# “And” between values parts separate entries of the source, which are not always exact repeats. Equal entries are not always repeated. Some compounds were tested as several samples or in several runs, with calls that do not always agree. The source made the active and inactive calls. How the source made its calls: active means hit-call score of the fitted dose curve at least 0.9, where 1 is the maximum; inactive means score below 0.9.
# Assays:
# [1] = ATG_GRE_CIS: Attagene CIS-FACTORIAL HepG2 Assay for human Glucocorticoid Response Elements (GRE) (AID 2282947); details: HepG2 GRE cis-reporter, Attagene multiplex mRNA; actives raise or lower the signal
# In short: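 Read-out: fluorescent reporter-transcript fragments separated by capillary electrophoresis after RT-PCR. Transiently transfected HepG2 cells carrying cis-element-driven reporter units were dosed for 24 h; gain or loss of signal fitted against DMSO control.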
# [2] = ATG_ISRE_CIS: Attagene CIS-FACTORIAL HepG2 Assay for human Interferon Regulatory Factor 1 (IRF1) binding to an Interferon-Stimulated Response Element (ISRE) (AID 2282948); details: HepG2 ISRE cis-reporter (Attagene), mRNA transcription readout; actives raise or lower the signal
# In short: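 Multiplexed mRNA reporter readout in human liver HepG2 cells: cis-element-driven reporters transfected, compound added for 24 h, transcripts amplified, fluorescently labelled and sized by capillary electrophoresis; curve fitting bidirectional against DMSO.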
# [3] = ATG_M_32_CIS: Attagene CIS-FACTORIAL HepG2 Assay for M32 Transcription Factor (Internal Marker) (AID 2282949); details: HepG2 Attagene cis-factorial M32 reporter, mRNA; actives raise or lower the signal;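 further: background control marker of the multiplexed CIS panel rather than a real target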
# In short: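 Transient MRTU transfection of HepG2; 24 h compound treatment; TriZol RNA, oligo(dT) RT, reporter PCR, 6-FAM primer extension, HpaI cut, CE. Gain/loss of signal vs DMSO.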
# [4] = ATG_M_06_CIS: Attagene CIS-FACTORIAL HepG2 Assay for M06 Transcription Factor (Internal Marker) (AID 2282950); details: HepG2 Attagene CIS-FACTORIAL M06 internal marker reporter; actives raise or lower the signal
# In short: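 Cells (HepG2, transiently carrying cis-driven reporter units) receive chemical for 24 h before RNA isolation. Reporter cDNA is PCR-amplified, FAM-labelled by primer extension, HpaI-digested and sized on a capillary analyser.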
# [5] = target: Hypoxia-inducible factor 1-alpha (Homo sapiens) (UniProt Q16665); assay: ATG_HIF1a_CIS: Attagene CIS-FACTORIAL HepG2 Assay for human Hypoxia Inducible Factor 1 (HIF1A) (AID 2282951); details: HepG2 Attagene cis-factorial HIF1a reporter transcription; actives raise or lower the signal
# Sequence of Hypoxia-inducible factor 1-alpha (Homo sapiens) (Q16665 whole entry, looked up): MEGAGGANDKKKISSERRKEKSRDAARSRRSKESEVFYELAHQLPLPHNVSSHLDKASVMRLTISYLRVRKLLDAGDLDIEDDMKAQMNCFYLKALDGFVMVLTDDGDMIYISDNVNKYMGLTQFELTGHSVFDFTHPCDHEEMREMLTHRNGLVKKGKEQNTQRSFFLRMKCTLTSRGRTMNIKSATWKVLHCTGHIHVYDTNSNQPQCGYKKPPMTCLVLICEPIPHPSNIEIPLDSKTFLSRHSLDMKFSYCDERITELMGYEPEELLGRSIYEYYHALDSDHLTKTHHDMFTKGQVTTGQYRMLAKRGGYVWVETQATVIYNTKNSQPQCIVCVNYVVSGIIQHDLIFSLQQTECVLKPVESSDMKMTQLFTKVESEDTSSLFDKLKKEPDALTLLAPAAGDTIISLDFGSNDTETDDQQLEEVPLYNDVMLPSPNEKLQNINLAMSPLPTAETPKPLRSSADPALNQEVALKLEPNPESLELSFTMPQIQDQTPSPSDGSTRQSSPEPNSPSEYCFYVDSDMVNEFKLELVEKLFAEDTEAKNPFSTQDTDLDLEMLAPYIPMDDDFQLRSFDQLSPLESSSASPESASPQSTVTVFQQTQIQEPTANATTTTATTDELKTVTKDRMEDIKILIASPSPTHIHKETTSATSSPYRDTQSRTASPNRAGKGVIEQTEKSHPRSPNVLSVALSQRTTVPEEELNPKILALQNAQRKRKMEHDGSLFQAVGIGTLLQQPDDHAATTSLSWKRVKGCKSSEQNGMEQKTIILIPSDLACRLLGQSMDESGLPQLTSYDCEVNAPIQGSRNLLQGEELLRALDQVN
# In short: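 Endogenous-TF cis reporter readout, human HepG2 cells, 24 h incubation; mRNA detected via RT-PCR and capillary electrophoresis fluorescence; DMSO-normalised bidirectional fitting.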
# [6] = target: Hepatocyte nuclear factor 6 (Homo sapiens) (UniProt Q9UBC0); assay: ATG_HNF6_CIS: Attagene CIS-FACTORIAL HepG2 Assay for human Hepatocyte Nuclear Factor 6 (HNF6) (AID 2282952); details: HepG2 Attagene cis-factorial HNF6 reporter transcription; actives raise or lower the signal
# Sequence of Hepatocyte nuclear factor 6 (Homo sapiens) (Q9UBC0 whole entry, looked up): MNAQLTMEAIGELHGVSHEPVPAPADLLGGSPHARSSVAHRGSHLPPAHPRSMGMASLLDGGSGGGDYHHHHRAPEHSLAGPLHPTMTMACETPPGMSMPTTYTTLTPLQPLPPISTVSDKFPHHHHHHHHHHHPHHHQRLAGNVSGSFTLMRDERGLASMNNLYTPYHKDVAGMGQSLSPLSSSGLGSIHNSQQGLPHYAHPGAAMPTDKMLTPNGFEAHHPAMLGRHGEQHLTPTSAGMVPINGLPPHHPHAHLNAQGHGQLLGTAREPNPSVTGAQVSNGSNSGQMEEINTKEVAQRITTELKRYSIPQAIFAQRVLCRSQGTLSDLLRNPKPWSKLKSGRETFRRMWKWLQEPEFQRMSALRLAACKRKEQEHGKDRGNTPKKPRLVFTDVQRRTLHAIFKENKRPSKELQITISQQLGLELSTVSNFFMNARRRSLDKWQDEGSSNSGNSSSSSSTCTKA
# In short: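 Endogenous transcription factor activity in human HepG2 liver cells was captured through cis-regulated reporter constructs. After 24 h treatment, reporter mRNA was measured by RT-PCR with capillary electrophoresis, and activity was fitted in both directions relative to DMSO.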
# [7] = target: Heat shock factor protein 1 (Homo sapiens) (UniProt Q00613); assay: ATG_HSE_CIS: Attagene CIS-FACTORIAL HepG2 Assay for human Heat Shock Transcription Factor 1 (HSE) (AID 2282953); details: HepG2 HSE cis-reporter, Attagene RNA transcription; actives raise or lower the signal
# Sequence of Heat shock factor protein 1 (Homo sapiens) (Q00613 whole entry, looked up): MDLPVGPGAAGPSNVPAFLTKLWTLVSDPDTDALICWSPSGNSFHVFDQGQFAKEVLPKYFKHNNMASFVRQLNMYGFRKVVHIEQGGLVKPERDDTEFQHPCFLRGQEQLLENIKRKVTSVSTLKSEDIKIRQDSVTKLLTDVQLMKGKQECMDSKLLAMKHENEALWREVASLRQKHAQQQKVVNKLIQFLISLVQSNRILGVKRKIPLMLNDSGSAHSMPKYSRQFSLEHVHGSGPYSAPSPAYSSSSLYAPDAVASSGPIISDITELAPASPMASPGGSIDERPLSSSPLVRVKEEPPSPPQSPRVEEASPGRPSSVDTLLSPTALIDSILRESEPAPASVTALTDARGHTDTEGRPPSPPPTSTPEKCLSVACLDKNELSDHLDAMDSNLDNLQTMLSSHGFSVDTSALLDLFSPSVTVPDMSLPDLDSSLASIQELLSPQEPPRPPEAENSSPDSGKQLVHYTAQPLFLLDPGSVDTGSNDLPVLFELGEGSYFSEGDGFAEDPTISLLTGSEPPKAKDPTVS
# In short: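 Liver-derived HepG2 cells carry transiently introduced multiple reporter units governed by cis promoters. Reporter RNA measured 24 h post-dose through reverse transcription, PCR amplification, fluorescent labelling and capillary electrophoresis, normalised to DMSO.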
# [8] = ATG_MRE_CIS: Attagene CIS-FACTORIAL HepG2 Assay for human Metal Responsive Element (MRE) (AID 2282954); details: HepG2 MRE cis-reporter transcription, Attagene multiplex; actives raise or lower the signal
# In short: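 RT-PCR/capillary electrophoresis readout of reporter mRNA, 24 h post-dosing, in HepG2 cells transfected with multiplexed cis-regulated reporter constructs. Gain or loss of signal fitted bidirectionally against DMSO baseline.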
# [9] = ATG_PBREM_CIS: Attagene CIS-FACTORIAL HepG2 Assay for human Phenobarbital-responsive Enhancer Module (PBREM) (AID 2282955); details: HepG2 PBREM cis-reporter, Attagene multiplexed transcription; actives raise or lower the signal
# In short: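 Readout: reporter mRNA, fluorescent RT-PCR fragments separated by capillary electrophoresis. System: HepG2 transiently transfected with cis-regulated reporter units. Exposure: 24 h. Analysis: bidirectional, DMSO baseline.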
# [10] = ATG_PXRE_CIS: Attagene CIS-FACTORIAL HepG2 Assay for human Pregnane X Receptor Element (PXRE) (AID 2282957); details: HepG2 Attagene CIS-FACTORIAL PXRE reporter, mRNA; actives raise or lower the signal
# In short: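 Endogenous transcription factor activity in HepG2 was gauged through induction of reporter mRNA driven by a cis-regulating promoter element, sampled 24 h post-treatment. Activity was fitted in both directions against DMSO negative control.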
# [11] = ATG_PPRE_CIS: Attagene CIS-FACTORIAL HepG2 Assay for human Peroxisome Proliferator-activated Response Element (PPRE) (AID 2282958); details: HepG2 PPRE cis-element reporter, Attagene transcription factor profiling; actives raise or lower the signal
# In short: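 After human HepG2 hepatoma cells were transiently transfected with cis-promoter reporter constructs, they were exposed to test chemicals for 24 hours. Reporter RNA was then reverse-transcribed, PCR-amplified, FAM-labeled, HpaI-digested and quantified by capillary electrophoresis.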
# [12] = ATG_RORE_CIS: Attagene CIS-FACTORIAL HepG2 Assay for human RAR-related Orphan Receptor Element (RORE) (AID 2282959); details: HepG2 Attagene cis-factorial RORE reporter, mRNA; actives raise or lower the signal
# In short: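 Measured here: transcript induction of a cis-regulated reporter in HepG2 cells transiently transfected via FuGene 6. After 24 h, RNA was processed by RT-PCR and fluorescent capillary electrophoresis; DMSO defined baseline activity.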
# [13] = ATG_Sox_CIS: Attagene CIS-FACTORIAL HepG2 Assay for human SRY-box transcription factor (SOX) (AID 2282960); details: HepG2 Attagene cis-factorial SOX reporter, mRNA; actives raise or lower the signal
# In short: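 Using transiently transfected HepG2 cells, reporter transcription driven by cis elements was assessed 24 h after dosing. Signal was fluorescence of capillary-separated RT-PCR products, with DMSO defining baseline activity.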
# [14] = target: Transcription factor Sp1 (Homo sapiens) (UniProt P08047); assay: ATG_Sp1_CIS: Attagene CIS-FACTORIAL HepG2 Assay for human Specificity Protein 1 (Sp1) (AID 2282961); details: HepG2 Sp1 cis-reporter transcription, actives raise or lower the signal
# Sequence of Transcription factor Sp1 (Homo sapiens) (P08047 whole entry, looked up): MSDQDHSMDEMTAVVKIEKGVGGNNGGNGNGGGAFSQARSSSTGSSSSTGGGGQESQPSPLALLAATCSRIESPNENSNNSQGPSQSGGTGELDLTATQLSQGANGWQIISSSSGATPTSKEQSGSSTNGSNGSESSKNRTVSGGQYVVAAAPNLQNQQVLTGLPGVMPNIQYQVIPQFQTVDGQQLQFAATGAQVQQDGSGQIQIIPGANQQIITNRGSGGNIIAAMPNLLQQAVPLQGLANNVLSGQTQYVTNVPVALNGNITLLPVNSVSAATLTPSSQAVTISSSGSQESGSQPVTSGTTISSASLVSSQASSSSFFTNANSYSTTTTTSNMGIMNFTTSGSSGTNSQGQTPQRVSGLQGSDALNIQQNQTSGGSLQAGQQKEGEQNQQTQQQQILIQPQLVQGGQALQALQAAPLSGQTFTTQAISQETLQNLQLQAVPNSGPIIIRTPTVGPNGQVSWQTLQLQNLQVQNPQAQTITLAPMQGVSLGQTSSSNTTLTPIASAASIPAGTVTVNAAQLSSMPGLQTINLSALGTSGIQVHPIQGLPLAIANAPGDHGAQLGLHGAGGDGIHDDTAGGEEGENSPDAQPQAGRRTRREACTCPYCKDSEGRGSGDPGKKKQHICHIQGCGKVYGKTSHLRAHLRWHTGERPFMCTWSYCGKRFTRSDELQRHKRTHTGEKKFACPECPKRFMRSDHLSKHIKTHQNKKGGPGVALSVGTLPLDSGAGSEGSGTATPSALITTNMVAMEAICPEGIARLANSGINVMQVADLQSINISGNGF
# In short: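 After transient transfection of HepG2 cells with cis-promoter reporter units and 24 h chemical treatment, reporter transcripts were quantified by RT-PCR and capillary electrophoresis fluorescence. Gain- and loss-of-signal fitted against DMSO.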
# [15] = ATG_SREBP_CIS: Attagene CIS-FACTORIAL HepG2 Assay for human Sterol Regulatory Element Binding (SREBP) (AID 2282962); details: HepG2 Attagene cis-factorial SREBP reporter, mRNA; actives raise or lower the signal
# In short: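 Endogenous factor activity is measured in HepG2 through multiplexed reporter units under cis-element control. Following a 24 h incubation, reporter transcripts are reverse-transcribed, PCR-amplified and sized by capillary electrophoresis; activity is fitted in both directions relative to DMSO.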
# [16] = target: Signal transducer and activator of transcription 3 (Homo sapiens) (UniProt P40763); assay: ATG_STAT3_CIS: Attagene CIS-FACTORIAL HepG2 Assay for human Signal Transducer and Activator of Transcription 3 (STAT3) (AID 2282963); details: HepG2, Attagene cis-factorial STAT3 reporter transcription; actives raise or lower the signal
# Sequence of Signal transducer and activator of transcription 3 (Homo sapiens) (P40763 whole entry, looked up, the tested form may be a part): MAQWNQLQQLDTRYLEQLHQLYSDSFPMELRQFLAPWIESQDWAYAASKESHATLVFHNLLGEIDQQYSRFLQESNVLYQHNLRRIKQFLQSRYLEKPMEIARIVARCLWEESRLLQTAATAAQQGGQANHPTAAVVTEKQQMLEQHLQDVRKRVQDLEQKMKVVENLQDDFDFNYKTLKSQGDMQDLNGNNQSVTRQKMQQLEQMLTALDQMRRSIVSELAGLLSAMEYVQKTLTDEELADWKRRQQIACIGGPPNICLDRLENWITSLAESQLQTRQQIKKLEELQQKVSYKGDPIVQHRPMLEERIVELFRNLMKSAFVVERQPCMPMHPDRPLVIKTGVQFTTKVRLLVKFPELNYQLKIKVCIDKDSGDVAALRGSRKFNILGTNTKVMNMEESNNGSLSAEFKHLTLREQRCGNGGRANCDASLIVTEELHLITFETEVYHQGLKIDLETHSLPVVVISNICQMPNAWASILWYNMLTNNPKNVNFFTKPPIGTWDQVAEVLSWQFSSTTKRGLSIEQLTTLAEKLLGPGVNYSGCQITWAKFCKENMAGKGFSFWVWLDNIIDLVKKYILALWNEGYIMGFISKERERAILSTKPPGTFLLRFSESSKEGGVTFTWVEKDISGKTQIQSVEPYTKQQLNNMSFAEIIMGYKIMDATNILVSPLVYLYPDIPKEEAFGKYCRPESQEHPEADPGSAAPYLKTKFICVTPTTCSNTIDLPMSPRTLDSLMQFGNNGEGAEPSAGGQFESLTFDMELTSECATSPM
# In short: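 Readout: fluorescent reporter mRNA fragments resolved by capillary electrophoresis. Setup: HepG2 transfected with MRTUs reporting endogenous transcription-factor activity, dosed 24 h. Gain or loss of signal fitted bidirectionally against DMSO control.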
# [17] = ATG_TA_CIS: Attagene CIS-FACTORIAL HepG2 Assay for human TA Basal Promoter (AID 2282964); details: HepG2 Attagene CIS-factorial TA basal promoter reporter; actives raise or lower the signal
# In short: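 Background internal-marker endpoint from a 52-component HepG2 cis-reporter panel. Cells treated 24 h; reporter transcripts quantified via RT-PCR and CE fluorescence against DMSO baseline.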
# [18] = ATG_TCF_b_cat_CIS: Attagene CIS-FACTORIAL HepG2 Assay for human T-Cell-Factor with beta-catenin (TCF/b-cat) (AID 2282965); details: HepG2 TCF/beta-catenin cis-reporter transcription, actives raise or lower the signal
# In short: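 HepG2, transient MRTU transfection, cis-element-driven reporters (endogenous TFs). 24 h compound exposure. Readout: reporter mRNA by RT-PCR + 6-FAM primer extension, HpaI digest, capillary electrophoresis. Gain/loss fit vs DMSO baseline.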
# [19] = target: Paired box protein Pax-6 (Homo sapiens) (UniProt P26367); assay: ATG_Pax6_CIS: Attagene CIS-FACTORIAL HepG2 Assay for human Paired Box 6 (PAX6) (AID 2282956); details: HepG2 CIS-FACTORIAL PAX6 reporter transcription, RNA readout; actives raise or lower the signal
# Sequence of Paired box protein Pax-6 (Homo sapiens) (P26367 whole entry, looked up): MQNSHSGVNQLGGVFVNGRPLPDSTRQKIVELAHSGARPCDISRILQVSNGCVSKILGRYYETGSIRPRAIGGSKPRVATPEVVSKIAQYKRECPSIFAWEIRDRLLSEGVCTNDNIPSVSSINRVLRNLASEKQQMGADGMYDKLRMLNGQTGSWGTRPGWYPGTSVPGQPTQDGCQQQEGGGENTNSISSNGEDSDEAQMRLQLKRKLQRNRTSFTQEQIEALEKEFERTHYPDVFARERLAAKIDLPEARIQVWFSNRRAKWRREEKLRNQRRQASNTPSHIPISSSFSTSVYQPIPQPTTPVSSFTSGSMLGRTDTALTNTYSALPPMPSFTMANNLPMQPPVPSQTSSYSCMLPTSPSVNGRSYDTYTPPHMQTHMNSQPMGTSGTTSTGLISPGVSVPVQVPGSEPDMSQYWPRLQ
# In short: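 Fluorescent RT-PCR products separated by capillary electrophoresis report PAX6-linked promoter mRNA in HepG2 cells 24 h post-dose. Curves fitted bidirectionally, DMSO as negative control.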
# [20] = ATG_TAL_CIS: Attagene CIS-FACTORIAL HepG2 Assay for human TAL Basal Promoter (AID 2282966); details: HepG2 Attagene cis-factorial TAL promoter reporter; actives raise or lower the signal;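 further: background control endpoint measuring basal TAL promoter reporter mRNA not a specific factor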
# In short: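 Endogenous transcription-factor activity is sensed in HepG2 cells through transfected cis-promoter reporter constructs. After 24 h dosing, reporter transcripts are quantified by RT-PCR and capillary electrophoresis. Gain or loss of signal is fitted relative to DMSO.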
structure (smiles),measurement,setting,value
C[C@]12C[C@H](O)[C@H]3[C@@H](CCC4=CC(=O)CC[C@@]43C)[C@@H]1CC[C@@H]2C(=O)CO,AC50,[1],26.6 µM (active)
same,outcome,[1],inactive
same,outcome,[2],inactive
same,outcome,[3],inactive
same,outcome,[4],inactive
same,AC50,[5],55.9 µM (active)
same,outcome,[5],inactive
same,outcome,[6],inactive
same,outcome,[7],inactive
same,outcome,[8],inactive
same,outcome,[9],inactive
same,AC50,[10],32.7 µM (active) [middle of 4 runs]
same,outcome,[11],inactive
same,outcome,[12],inactive
same,outcome,[13],inactive
same,outcome,[14],inactive
same,outcome,[15],inactive
same,outcome,[16],inactive
same,outcome,[17],inactive
same,outcome,[18],inactive
O=C(c1ccc(O)cc1O)c1ccc(O)cc1O,outcome,[1],inactive
same,AC50,[2],100 µM (active)
same,outcome,[2],inactive
same,outcome,[3],inactive
same,outcome,[4],inactive
same,outcome,[5],inactive
same,outcome,[6],inactive
same,AC50,[7],41.3 µM (active) [middle of 4 runs]
same,outcome,[8],inactive
same,outcome,[9],inactive
same,outcome,[10],inactive
same,AC50,[11],28.4 µM (active)
same,outcome,[11],inactive
same,outcome,[12],inactive
same,outcome,[13],inactive
same,outcome,[14],inactive
same,outcome,[15],inactive
same,outcome,[17],inactive
same,AC50,[18],53.5 µM (active)
same,outcome,[18],inactive
CC1(C)C(C=C(Cl)Cl)C1C(=O)OCc1cccc(Oc2ccccc2)c1 (stereo not given),outcome,[1],inactive
same,outcome,[2],inactive
same,outcome,[4],inactive
same,outcome,[5],inactive
same,outcome,[6],inactive
same,outcome,[7],inactive
same,outcome,[8],inactive
same,outcome,[9],inactive
same,outcome,[19],inactive
same,AC50,[10],7.62 µM (active)
same,outcome,[12],inactive
same,outcome,[13],inactive
same,outcome,[14],inactive
same,outcome,[15],inactive
same,outcome,[16],inactive
same,outcome,[17],inactive
same,outcome,[18],inactive
same,outcome,[20],inactive
CC(C)CCCCCCc1ccc(O)cc1,outcome,[1],inactive
same,AC50,[2],18.4 µM (active) and 13.7 µM (active)
same,outcome,[2],inactive
same,outcome,[4],inactive
same,outcome,[5],inactive
same,outcome,[6],inactive
same,AC50,[7],15.3 µM (active) and 19.9 µM (active) and 17 µM (active)
same,outcome,[7],inactive
same,AC50,[8],16.3 µM (active) and 17.6 µM (active)
same,outcome,[8],inactive
same,AC50,[9],15.8 µM (active)
same,outcome,[9],inactive
same,AC50,[10],2.88 µM (active) [middle of 4 runs]
same,AC50,[11],11.1 µM (active)
same,outcome,[11],inactive
same,outcome,[12],inactive
same,AC50,[13],17.8 µM (active) and 17.5 µM (active)
same,outcome,[13],inactive
same,AC50,[14],19.4 µM (active) and 16.2 µM (active)
same,outcome,[14],inactive
same,AC50,[15],20.2 µM (active)
same,outcome,[15],inactive
same,outcome,[16],inactive
same,AC50,[17],20.3 µM (active)
same,outcome,[17],inactive
same,AC50,[18],15.2 µM (active) and 16.8 µM (active) and 17.4 µM (active)
same,outcome,[18],inactive
